Measurements: PubChem BioAssay (NCI)
Several values for one entry are separate records, joined by “and”; a condition that tells them apart may be missing. Equal values may be shown once. This is part of a sample that, as a whole, favours compounds with a hit. Of some 83,000 tested, about 20% had one in any assay.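 Values shown are percent growth following 48 h exposure of cells in 96-well plates to a single concentration of compound; below 10 was considered active.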 Unmarked numbers belong to inactive results. Activity calls are given as the source filed them.

Key:
Experiment in all cases: NCI-60 one-dose screen, 48 h (100 = growth as untreated, 0 = no growth, -100 = all killed)
[1] = test system: RPMI-8226 leukemia; details: 10 µM
[2] = test system: OVCAR-8 ovarian; details: 10 µM
[3] = test system: OVCAR-5 ovarian; details: 10 µM
[4] = test system: OVCAR-4 ovarian; details: 10 µM
[5] = test system: SK-OV-3 ovarian; details: 10 µM
[6] = test system: IGROV1 ovarian; details: 10 µM
[7] = test system: HS 578T breast; details: 10 µM
[8] = test system: NCI/ADR-RES ovarian; details: 10 µM
[9] = test system: T-47D breast; details: 10 µM
[10] = test system: BT-549 breast; details: 10 µM
[11] = test system: MDA-MB-435 melanoma; details: 10 µM
[12] = test system: SW-620 colon; details: 10 µM
[13] = test system: MCF7 breast
[14] = test system: HCT-116 colon; details: 10 µM
[15] = test system: HCC-2998 colon; details: 10 µM
[16] = test system: KM12 colon; details: 10 µM

Question: With CC[C@@]1(OC(=O)CN(C)C)C(=O)OCc2c1cc1n(c2=O)Cc2cc3c(N)cccc3nc2-1 as the compound, how does the growth [1] read?
Answer: The growth was 2.58% (active).

Question: And the growth [2]?
Answer: Its growth is 14.5%.

Question: What about the growth [3] of the same compound?
Answer: Its growth is 15.1%.

Question: And the growth [4]?
Answer: Its growth is 10.2%.

Question: And the growth [5]?
Answer: The growth was 2.84% (active).

Question: What about the growth [6] of the same compound?
Answer: Its growth is -3.28% (active).

Question: And the growth [7]?
Answer: The growth was 62.5%.

Question: And the growth [8]?
Answer: The growth was 5.59% (active).

Question: What about the growth [9] of the same compound?
Answer: The growth was 13.3%.

Question: And the growth [10]?
Answer: Its growth is -11.8% (active).

Question: And the growth [11]?
Answer: Its growth is -44.7% (active).

Question: And the growth [12]?
Answer: The growth was 3.83% (active).

Question: What about the growth ([13]; 10 µM) of the same compound?
Answer: The growth was -1.34% (active).

Question: What about the growth [14] of the same compound?
Answer: The growth was 0.716% (active).

Question: What about the growth [15] of the same compound?
Answer: Its growth is -14.7% (active).

Question: What about the growth [16] of the same compound?
Answer: The growth was 0.253% (active).

Question: For O=C(NC(=S)Nc1ccccn1)c1ccccc1, which growth [1] is on record?
Answer: The growth was 60.4%.

Question: What about the growth [2] of the same compound?
Answer: The growth was 103%.

Question: What about the growth [3] of the same compound?
Answer: The growth was 89.1%.

Question: And the growth [4]?
Answer: The growth was 62.7%.

Question: And the growth [5]?
Answer: The growth was 107%.

Question: What about the growth [6] of the same compound?
Answer: The growth was 78.7%.

Question: What about the growth [7] of the same compound?
Answer: Its growth is 88.8%.

Question: What about the growth [8] of the same compound?
Answer: The growth was 55.3%.

Question: What about the growth [9] of the same compound?
Answer: Its growth is 59.1%.

Question: What about the growth [10] of the same compound?
Answer: The growth was 77.1%.

Question: And the growth [11]?
Answer: The growth was 105%.

Question: And the growth [12]?
Answer: Its growth is 96.1%.

Question: What about the growth ([13]; 10 µM) of the same compound?
Answer: Its growth is 24.3%.

Question: What about the growth [14] of the same compound?
Answer: The growth was 87.9%.

Question: And the growth [16]?
Answer: Its growth is 97%.

Question: ClCCn1c(CCl)nc2ccc(Cl)cc21 was tested. Which growth [1] did it give?
Answer: The growth was -22.2% (active).

Question: What about the growth [2] of the same compound?
Answer: The growth was -33% (active).

Question: What about the growth [3] of the same compound?
Answer: The growth was -22.9% (active).

Question: And the growth [4]?
Answer: The growth was -18.9% (active).

Question: And the growth [6]?
Answer: Its growth is -62.5% (active).

Question: What about the growth [7] of the same compound?
Answer: Its growth is -10.9% (active).

Question: What about the growth [8] of the same compound?
Answer: The growth was 2.35% (active).

Question: And the growth [10]?
Answer: Its growth is -66.2% (active).

Question: What about the growth [11] of the same compound?
Answer: Its growth is -83% (active).

Question: And the growth [12]?
Answer: Its growth is -54.6% (active).

Question: What about the growth ([13]; 10 µM) of the same compound?
Answer: The growth was -6.55% (active).

Question: What about the growth [14] of the same compound?
Answer: The growth was -28.9% (active).

Question: And the growth [15]?
Answer: The growth was -2.45% (active).

Question: What about the growth [16] of the same compound?
Answer: The growth was -43% (active).

Question: Which results are given for CC1CCC2(C(=O)O)CCC3(C)C(=CCC4C5(C)CC(O)C(O)C(C)(CO)C5C(O)CC43C)C2C1C (stereo not drawn)?
Answer: growth [1]: 128%; growth [3]: 188%; growth [4]: 114%; growth [5]: 103%; growth [6]: 92.8%; growth [8]: 99.4%; growth [9]: 97%; growth [10]: 114%; growth [11]: 110%; growth [12]: 107%; growth ([13]; 10 µM): 96.9%; growth [14]: 103%; growth [16]: 104%

Question: O=C(CNS(=O)(=O)Cc1ccccc1)NNc1ccccc1 was tested. Which growth [1] did it give?
Answer: Its growth is 62.4%.

Question: What about the growth [2] of the same compound?
Answer: The growth was 58.4%.

Question: What about the growth [3] of the same compound?
Answer: Its growth is 68.6%.

Question: And the growth [4]?
Answer: Its growth is 42.6%.

Question: And the growth [5]?
Answer: Its growth is 78.7%.

Question: And the growth [6]?
Answer: Its growth is 65.5%.

Question: And the growth [8]?
Answer: Its growth is 67%.

Question: What about the growth [9] of the same compound?
Answer: Its growth is 56.6%.

Question: What about the growth [10] of the same compound?
Answer: Its growth is 82.9%.

Question: What about the growth [11] of the same compound?
Answer: The growth was 21.9%.

Question: What about the growth ([13]; 10 µM) of the same compound?
Answer: Its growth is 76.5%.

Question: And the growth [14]?
Answer: The growth was 55.6%.

Question: What about the growth [15] of the same compound?
Answer: The growth was 70.5%.

Question: What about the growth [16] of the same compound?
Answer: Its growth is 15%.

Question: What does the source list for COc1ccc2c(c1)[nH]c1c(/C=C/c3ccccc3)nccc12?
Answer: growth [1]: 25.2%; growth [3]: 74.2%; growth [4]: 21.4%; growth [5]: 65.1%; growth [6]: -15.7% (active); growth [7]: 70.4%; growth [8]: 53.4%; growth [9]: 43.7%; growth [10]: 61.8%; growth [11]: 85%; growth [12]: 72.1%; growth ([13]; 10 µM): 65.7%; growth [14]: 29.9%; growth [15]: 34.4%; growth [16]: 71.1%

Question: Which growth [1] does the source give for Cc1cc(O)c2c(c1O)C(=O)C13C(=C2O)C(=O)C2C(O)C1C1C(O)C3C(=O)C3=C(O)c4c(O)cc(C)c(O)c4C(=O)C321 (stereo not drawn) here?
Answer: The growth was -4.03% (active).

Question: And the growth [3]?
Answer: The growth was -50.6% (active).

Question: And the growth [4]?
Answer: The growth was 27.8%.

Question: And the growth [5]?
Answer: The growth was -13.1% (active).

Question: And the growth [6]?
Answer: The growth was 10.3%.

Question: And the growth [7]?
Answer: The growth was -55.2% (active).

Question: What about the growth [8] of the same compound?
Answer: The growth was -17% (active).

Question: What about the growth [9] of the same compound?
Answer: Its growth is -1.74% (active).

Question: And the growth [10]?
Answer: The growth was -53.3% (active).

Question: What about the growth [11] of the same compound?
Answer: Its growth is -14.7% (active).

Question: What about the growth [12] of the same compound?
Answer: Its growth is 8.3% (active).

Question: And the growth ([13]; 10 µM)?
Answer: The growth was 4.59% (active).

Question: What about the growth [14] of the same compound?
Answer: Its growth is 2.8% (active).

Question: What about the growth [15] of the same compound?
Answer: Its growth is -43.6% (active).

Question: And the growth [16]?
Answer: The growth was -53.3% (active).

Question: With C=C1N(C)c2ccc(Cl)cc2C1(C)C as the compound, how does the growth [1] read?
Answer: The growth was -13.2% (active).

Question: What about the growth [2] of the same compound?
Answer: Its growth is 67.9%.

Question: And the growth [3]?
Answer: Its growth is 82.9%.

Question: What about the growth [4] of the same compound?
Answer: Its growth is 60.7%.

Question: What about the growth [5] of the same compound?
Answer: Its growth is 82%.

Question: And the growth [7]?
Answer: Its growth is 49.8%.

Question: What about the growth [8] of the same compound?
Answer: Its growth is 95.8%.

Question: What about the growth [9] of the same compound?
Answer: Its growth is 33.7%.

Question: And the growth [10]?
Answer: Its growth is 66.9%.

Question: What about the growth [11] of the same compound?
Answer: Its growth is 77.1%.

Question: And the growth [12]?
Answer: The growth was 57.4%.

Question: What about the growth ([13]; 10 µM) of the same compound?
Answer: The growth was 89%.

Question: What about the growth [14] of the same compound?
Answer: The growth was 17.2%.

Question: And the growth [15]?
Answer: The growth was 68.7%.

Question: What about the growth [16] of the same compound?
Answer: The growth was 40.2%.

Question: How did the growth [1] turn out when Cc1cc(C)c(N2C(=O)CC(Sc3ccccc3N)C2=O)c(C)c1 (stereo not drawn) was run?
Answer: The growth was 66.3%.

Question: And the growth [2]?
Answer: The growth was 91.1%.

Question: What about the growth [3] of the same compound?
Answer: Its growth is 118%.

Question: And the growth [4]?
Answer: Its growth is 71.4%.

Question: And the growth [5]?
Answer: Its growth is 71.6%.

Question: What about the growth [6] of the same compound?
Answer: The growth was 92%.

Question: And the growth [7]?
Answer: The growth was 81%.

Question: And the growth [8]?
Answer: The growth was 75%.

Question: And the growth [9]?
Answer: The growth was 87.8%.

Question: What about the growth [10] of the same compound?
Answer: The growth was 96.2%.

Question: And the growth [11]?
Answer: Its growth is -20.8% (active).

Question: And the growth [12]?
Answer: The growth was 55.9%.

Question: And the growth ([13]; 10 µM)?
Answer: Its growth is 31.7%.

Question: And the growth [14]?
Answer: Its growth is 79.2%.

Question: And the growth [16]?
Answer: Its growth is 50.9%.

Question: For C=C(C)[C@@H]1CCc2c(O)c(O)c(=O)cc(C)c2C1, which growth ([13]; 100 µM) is on record?
Answer: Its growth is -84.1% (active) and -67.9% (active).
